About 340 (0.34%) of roughly 99,000 compounds were called active. Shown is part of a subset that was picked to be rich in actives. A number with no mark means an inactive call. No stated cut-off is given here; in the data, active means TR-FRET ratio above about 2300; inactive means the rest.
assay: signal artefacts in PPARgamma/SRC-1 readout – biochemical, TR-FRET emission ratio, artefact control for PPARgamma SRC-1 recruitment agonists, primary screen (AID 1051); settings: TR-FRET detection artefact counter-screen, at 8 µM, active compounds read high

SMILES	TR-FRET ratio
CCN(CC)S(=O)(=O)c1ccc(Cl)c(NC(=O)c2ccncc2)c1	1750
C/C(N)=C(/C#N)C(=O)COC(=O)C1CCN(C(=O)c2ccc(Cl)cc2)CC1	1880
CCc1nnc(NC(=O)/C=C/c2ccc(C)o2)s1	1650
CNS(=O)(=O)c1ccc(N2CCCC2=O)c([N+](=O)[O-])c1	1690
COC(=O)c1onc(-c2c(OC)cc(OC)cc2OC)c1C(=O)OC	1640
Cc1ccc(C(=O)NC(=S)Nc2ccccc2C)cc1	1630
COc1ccc(C/C(C)=N/NC(=O)c2ccncc2)cc1	1920
N#Cc1ccc(C(=O)Nc2nc(-c3cccs3)c(C(=O)C(F)(F)F)s2)cc1	2000
Cc1ccc(S(=O)(=O)NCCC(=O)Nc2ccc(C)c(Cl)c2)cc1C	1870
CCC(CC)C(=O)N1CCN(c2cccc(C)c2C)CC1	1600
Cn1c(N)c(C(=O)COC(=O)c2ccccc2NCc2ccco2)c(=O)n(C)c1=O	1870
Cc1nc2ccccc2c(C)c1C(=O)c1ccc(F)cc1	1400
C=CCn1c(=NC(=O)c2ccc(S(=O)(=O)N3CCCC3)cc2)sc2cc(NC(C)=O)ccc21	1920
O=C(c1ccc(OC2CCN(Cc3ccccn3)CC2)cc1)N1CCCCCC1	1590
CCCOc1ccc(N/C=C/C(=O)C(C)(C)C)cc1	1770
CCCC(=O)OCC(=O)Nc1cc(Cl)ccc1[N+](=O)[O-]	1580
Cc1ccc2nc(-c3cccc(Br)c3)cc(C(=O)Nn3cnnc3)c2c1	1660
CCCCOc1ccc(C(=O)NCC(=O)OCC(=O)N2CCN(S(=O)(=O)c3ccc(C)cc3C)CC2)cc1	1610
CC(C)CNC(=O)C(=O)Nc1ccc(N(C)C)cc1	1880
CN(C(=O)CSc1nncc2ccccc12)C1CCCCC1	1810
COc1ccc(N2CCN(CCCNC(=O)C3CCN(S(=O)(=O)N4CCOCC4)CC3)CC2)cc1	1660
Cc1cc(NC(=O)COC(=O)c2ccc(F)c(S(=O)(=O)N3CCOCC3)c2)no1	1740
Cc1ccccc1-c1n[nH]c(=S)n1/N=C/c1ccc(-c2ccccc2Br)o1	2950 (active)
O=C(OCC(=O)N1CCOCC1)c1ccc(N2CCOCC2)c([N+](=O)[O-])c1	2030
COc1ccc(-n2nnnc2SCC(=O)NCc2cccs2)cc1	1830

SMILES	TR-FRET ratio
CNc1nccc(-c2ccc(Cl)cc2)c1C#N	1880
CNC(=O)NC(=O)C(OC(=O)c1cccc(S(=O)(=O)N2CCCCC2)c1)c1ccccc1 (configuration not stated)	1550
N#Cc1c(NC(=O)C2CC(Cl)=CCC2C(=O)O)sc2c1CCCCC2 (configuration not stated)	1990
Cn1cc(CCC(=O)N2CCCC(C(=O)c3ccc(C(C)(C)C)cc3)C2)cn1 (configuration not stated)	2020
Cc1cc(C)cc(C(=O)N(CCc2ccccc2)C2=CC3CCC(C2)N3C)c1 (configuration not stated)	1720
COc1cc(C(=O)OCc2ccc([N+](=O)[O-])cc2)cc(OC)c1OC	1470
O=C(Nc1cccnc1)c1ccc(Cl)cc1[N+](=O)[O-]	2040
C/C(CC(=O)Nc1cccc(F)c1)=N\NC(=O)C(=O)NC1CCCCC1	1840
CN1CCN(CC#CCC2(O)c3ccccc3-c3ccccc32)CC1	1610
Cc1sc2nc(CC(N)=O)[nH]c(=O)c2c1-c1ccccc1	1690
CC(=O)N1c2ccccc2N(Cc2ccc([N+](=O)[O-])cc2)C(=O)C1(C)C	1840
COc1cc(/C=C/C(=O)OCC(=O)N2CCOCC2)ccc1OCC#N	1960
CC(OC(=O)CNS(=O)(=O)/C=C/c1ccccc1)C(=O)Nc1ccc(S(=O)(=O)N2CCCC2)cc1 (configuration not stated)	1670
Cc1cc(C)nc(/N=C2\NC(=O)CC(C(=O)O)N2c2ccc(Cl)cc2Cl)n1 (configuration not stated)	1900
Cc1nc(N)c(Br)c(C)c1Br	1890
O=C(Nc1ccc([N+](=O)[O-])cc1)C1(c2ccccc2)CCOCC1	1740
O=C(CSc1cccc[n+]1[O-])NCCCc1ccccc1	1620
Cc1cccc(-c2nc3ccccc3c(=O)n2NC(=O)Cc2ccc(Cl)cc2)c1	1630
CCOc1c(CNCc2ccc(C(=O)O)cc2)cccc1OC	1910
CCN(C(=O)COc1cccnc1[N+](=O)[O-])C1CCS(=O)(=O)C1 (configuration not stated)	1750
O=C(NCc1cccs1)c1cc(-c2ccccn2)nc2ccc(Br)cc12	2520 (active)
O=S(=O)(c1ccc(-c2ccccc2)cc1)N1CCCC1	1580
CC(=O)Nc1ccc(/C=N/NC(=O)c2cccs2)cc1	1750
O=C(COC(=O)c1cc(-c2cccs2)nn1-c1ccccc1)Nc1cc([N+](=O)[O-])ccc1Cl	2060
COc1cc(NC(=O)COC(=O)CSc2ccc3ccccc3c2)c(C)cc1[N+](=O)[O-]	1730

SMILES	TR-FRET ratio
CC(=O)N/N=C(\C)c1ccc(Br)cc1Br	1740
CCOC(=O)C1CCCN(C(=O)c2cccc(S(=O)(=O)N3CCOCC3)c2)C1 (configuration not stated)	1820
CCNc1ccc(C(=O)OCC(=O)N2c3ccccc3NC(=O)C2(C)C)cc1[N+](=O)[O-]	1810
COCC(C)NC(=O)CSc1nc2nn(-c3ccccc3)c(=O)c-2c2n1CCCCC2 (configuration not stated)	1600
Cc1cc(C)cc(NC(=S)NCCCN2CCOCC2)c1	1640
Cc1ccc(-c2cc(C(=O)NCc3cn(C)nc3C)c3cc(Br)ccc3n2)cc1	2880 (active)
OCC1(CCc2ccccc2)CCN(Cc2ccc3nsnc3c2)CC1	2510 (active)
O=C(NNS(=O)(=O)c1ccc(F)cc1)c1cnccn1	1930
S=c1[nH]nc(-c2ccccc2)n1/N=C/c1c[nH]c2ccccc12	1810
O=C(O)Cc1sc(-c2ccccc2)nc1-c1cccs1	2910 (active)
S=C(Cc1ccc(Cl)cc1)N1CCOCC1	2050
CSc1nc2c(c(=O)[nH]1)C(c1cccc(Cl)c1Cl)CC(=O)N2 (configuration not stated)	1770
COC(=O)c1c(C)[nH]c(C)c1-c1ccc([N+](=O)[O-])cc1	1710
COc1ccc(OCC(=O)Nc2nnc(-c3ccco3)s2)cc1	2500 (active)
Cc1ccccc1CC1(CO)CCCN(Cc2ccc3c(c2)OCCO3)C1 (configuration not stated)	1710
CSc1ccc(/C=N/N2CCN(Cc3ccccc3Cl)CC2)cc1	1700
O=C(Nc1ccccc1)N1CCN(C(=O)Nc2ccccc2)CC1	1700
COc1ccc(OCCCC(=O)Nc2nnc(C3CCCO3)s2)cc1 (configuration not stated)	1980
O=C(/C=C\c1ccc2c(c1)OCO2)NC1(C(=O)Nc2ccc3c(c2)OCCO3)CCCCC1	1600
CCN1CCN(CC(=O)c2cc(OC)c(OC)c(OC)c2)CC1	1990
CCOc1ccc(/C=N/NC(=O)C(C)Sc2ccccn2)cc1OCC (configuration not stated)	1650
O=C(NNC1=C(C(=O)C(F)(F)F)CCC1)c1ccncc1	1980
COc1ccc(CCC(=O)OCC(=O)Nc2ccc(C)c(S(=O)(=O)N(C)C)c2)cc1	1760
CC(=O)OC(COc1ccc(F)cc1)Cn1cnc2ccccc21 (configuration not stated)	1950
Cc1ccc(N2C(=O)C(CC(=O)Nc3cccc(F)c3)N(CCc3ccncc3)C2=O)cc1 (configuration not stated)	1810

SMILES	TR-FRET ratio
O=S(=O)(Nc1cc(S(=O)(=O)N2CCOCC2)ccc1N1CCCC1)c1cccs1	1650
C=CCO/N=C/C1=C(O)C(C(=O)OC)C(C)(C)CC1=O (configuration not stated)	1870
CC(=O)N(CCCN(C)C)c1nc2ccc(C)cc2s1	2080
CCOCCCNC(=S)N1CCC(NC(=O)C2CCCCC2)CC1	1730
CCc1[nH]nc(C(=O)N2CCCC(CNS(=O)(=O)c3cccs3)C2)c1C (configuration not stated)	1580
Cc1noc(C)c1COc1cccc(C(=O)Nc2cccnc2)c1	1740
CNc1[nH]ncc1[N+](=O)[O-]	1620
CCOc1cnc(-c2c(-c3ccccc3Cl)noc2C)o1	1830
CSc1c(SCc2ccccc2)cnn(Cc2ccccc2)c1=O	2320 (active)
CC(C)CC(CC(C)C)=NNC(=O)c1ccc(CSc2nncn2C)cc1	1890
O=C(NCc1ccccn1)c1cc(Br)ccc1Cl	1780
CCN(CC)P(=O)(Nc1ccc(SC(F)F)cc1)c1ccc(N(C)C)cc1NC(=O)c1ccco1 (configuration not stated)	1800
O=C(O)Cc1sc(-c2ccc(C(=O)O)cc2)nc1-c1ccccc1	1940
O=C(NCCCNc1ccc([N+](=O)[O-])cc1Cl)c1ccccc1F	1920
COc1ccc(C)cc1NC(=S)Nc1ccccc1SC	1550
CCOC(=O)CCCNC(=O)COC(=O)/C=C/c1ccc2c(c1)OCO2	1620
COC(=O)c1ccc(CN2CCN(CCCc3ccccc3)C(CCO)C2)cc1 (configuration not stated)	1770
C/C(N)=C(/C#N)C(=O)COC(=O)c1cc(-c2ccccc2)nc2ccc(Br)cc12	1910
CC1(C)C(C=C(Cl)Cl)C1C(=O)N(Cc1ccc(Cl)cc1)C1CCS(=O)(=O)C1 (configuration not stated)	1570
CCc1ccccc1N1C(=O)C2C3CC(=O)C(c4ccccc43)C2C1=O (configuration not stated)	1650
COc1ccccc1-c1nnc(NC(=O)c2cccc(N3C(=O)CCC3=O)c2)o1	1920
COc1cccc(NC(=S)NC(=O)c2c(Cl)c(C)nn2C)c1	2600 (active)
